Screening results (PubChem BioAssay)
mHTT CaM bind = mutant huntingtin-calmodulin interaction inhibitors – biochemical, AlphaScreen, primary screen; hit rate 3.6% among 190,000; P42858; inhibition, % at 15 µM; AID 1671202, 2021; AlphaScreen His-mHTT/GST-CaM binding, luminescence;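 note: 0% = both proteins with DMSO and 100% = one protein alone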
Pf apPOL inh = Pf-apPOL inhibitors, biochemical, fluorescence; Plasmodium falciparum apicoplast DNA polymerase (apPOL); Recombinant Pf-apPOL, molecular beacon fluorescence, 1.5 h; inhibition, % at 10 µM; hit rate 0.25% among 210,000; AID 1794808, 2022
* = called active by the depositor. In the library only some 3.5% were active in any assay of this set; here they are far more common. Cut-off read from the data, not from the text of the source: active = inhibition above about 50%; inactive = the rest.

`CC1CCCCN1S(=O)(=O)c1ccc(C(=O)Nc2nc3c(s2)Cc2ccccc2-3)cc1` (stereo not given) gave mHTT CaM bind 21 and Pf apPOL inh -5.
`COc1ccc2oc(C(=O)c3ccc(F)cc3)c(NC(C)=O)c2c1` gave mHTT CaM bind -8 and Pf apPOL inh -8.
N#Cc1cccc(C(=O)Cc2cccc(Oc3ccccc3)c2)c1 was read as Pf apPOL inh 56*.
CC1CCCCN1C(=O)c1ccccc1N1CCC(NC(=O)c2ccccc2)CC1 (stereo not given) was read as mHTT CaM bind 10 and Pf apPOL inh -72.
Screening COc1ccc(NC2C3CC4CC(C3)CC2C4)cc1OC (stereo not given) returned mHTT CaM bind 62* and Pf apPOL inh -3.
Screening COc1cccc(C2CC(c3ccc(C)cc3)Nc3ncnn32)c1OC (stereo not given) returned mHTT CaM bind 14 and Pf apPOL inh -6.
Screening Cc1cccc(NC(=O)CN2C(=O)C(c3ccc(F)cc3)=NC23CCCC3)c1C returned mHTT CaM bind 0 and Pf apPOL inh -4.
For Cc1nc2cc(N=Cc3ccccc3O)ccc2n1C the results were mHTT CaM bind 8 and Pf apPOL inh 19.
For Cc1ccc(Cn2c(=O)cc(C(=O)NCc3ccccc3Cl)c3ccccc32)cc1 the results were mHTT CaM bind 78* and Pf apPOL inh 12.
O=C(c1ccccc1Cl)c1coc2ccc(Cl)cc2c1=O was read as mHTT CaM bind 98* and Pf apPOL inh 1.
`CCNC(=O)C1CC(=O)N(CCc2c[nH]c3ccc(Cl)cc23)C1` (stereo not given) gave mHTT CaM bind 5 and Pf apPOL inh -2.
For COc1ccc(C2CC(=O)Nc3n[nH]c(-c4ccccc4)c32)c(OC)c1 (stereo not given) the results were mHTT CaM bind 80* and Pf apPOL inh 1.
`Cc1ccc(C)c(OCC(=O)Nc2nnc(C(C)C)s2)c1C` gave mHTT CaM bind 1 and Pf apPOL inh -6.
`Cc1occc1C(=O)N1CCN(c2ccccn2)CC1` gave mHTT CaM bind -4 and Pf apPOL inh -10.
For Cn1c(N2CCC(C(=O)Nc3ccccc3)CC2)cc(=O)n(C)c1=O the results were mHTT CaM bind 42 and Pf apPOL inh -1.
O=C(Nc1nncs1)C1CC(=O)N(CCc2c[nH]c3ccc(Cl)cc23)C1 (stereo not given) was read as mHTT CaM bind 7 and Pf apPOL inh -2.
For CCN(C(=O)CN1C(=O)NC2(CCCCC2)C1=O)c1ccccc1 the results were mHTT CaM bind -3 and Pf apPOL inh -2.
`COc1ccc(NC(=O)CN2CCC3(CC2)N=C(c2ccc(C)cc2)C(=O)N3)c(OC)c1` gave mHTT CaM bind 39 and Pf apPOL inh -2.
Screening COCC(=O)Nc1nn(C)c2c1CC(C)C(=O)N2 (stereo not given) returned mHTT CaM bind -14 and Pf apPOL inh -1.
`Cc1ccccc1-c1cc2c(c3c1ccn3C)C1CCC2O1` (stereo not given) gave mHTT CaM bind 31 and Pf apPOL inh -4.
CN1c2cc(F)ccc2C(=O)NC12CCN(C(=O)c1cccc(F)c1)CC2 was read as mHTT CaM bind -12 and Pf apPOL inh 1.
COc1ccc(C=C2Oc3c(ccc4c3CN(Cc3ccccn3)CO4)C2=O)c(OC)c1 was read as mHTT CaM bind 100* and Pf apPOL inh -89.
Screening CCOc1ccc(C(Nc2ccccn2)c2ccc3ccc(C)nc3c2O)cc1OC (stereo not given) returned mHTT CaM bind 49 and Pf apPOL inh 1.
For Cc1cc(Br)ccc1NC(=O)CCCc1ccccc1 the results were mHTT CaM bind 0 and Pf apPOL inh -4.
Cc1ccc(C2=NN(C(=O)CN3CCOCC3)C(c3ccc(F)cc3)C2)cc1 (stereo not given) was read as mHTT CaM bind 28 and Pf apPOL inh -6.
For Cc1cc(C)n2nc(SCC(=O)NCc3ccccc3)nc2n1 the results were mHTT CaM bind 2 and Pf apPOL inh 10.
For CN(CC(=O)N1N=C(c2cccn2C)CC1c1ccccc1)C(=O)C1CCC1 (stereo not given) the results were mHTT CaM bind 55* and Pf apPOL inh 0.
Screening Cc1cc(NC(=O)Nc2cnccc2C(F)(F)F)no1 returned Pf apPOL inh -4.
Screening O=[N+]([O-])c1ccccc1NN=C1CCCC1 returned mHTT CaM bind 58*.
Screening COc1cc(C(CCN2CCCC2)c2c(OC)cc(OC)c3c(C)cc(=O)oc23)cc(OC)c1OC (stereo not given) returned mHTT CaM bind 10 and Pf apPOL inh -13.
`COc1cccc(C2C3CN(Cc4ccccc4)CC=C3C(C(=O)O)=C(N)C2(C#N)C#N)c1` (stereo not given) gave mHTT CaM bind 47 and Pf apPOL inh 94*.
`CC(CC(=O)Nc1nc2c(s1)CCCC2)c1ccccc1` (stereo not given) gave mHTT CaM bind 6 and Pf apPOL inh -2.
For CS(=O)(=O)c1ccc2nc(NC(=O)/C=C/c3ccccc3Cl)sc2c1 the results were mHTT CaM bind 75* and Pf apPOL inh -1.
O=[N+]([O-])c1cc(Cl)ccc1NCCNS(=O)(=O)c1ccccc1 was read as mHTT CaM bind 41 and Pf apPOL inh -1.
`CCn1c(C(=O)O)c(CC(=O)N(C)c2ccc(Br)cc2)c2ccccc21` gave mHTT CaM bind 1 and Pf apPOL inh -4.
For COC(=O)c1ccc(N2C(c3cccc(OC)c3)=Cc3ccc(F)cc3C2c2c(C)[nH]c3ccccc23)cc1 (stereo not given) the results were mHTT CaM bind 2 and Pf apPOL inh 1.
For CC(C)(C)N=C1Nc2ccccc2CNC12CCN(C(=O)Cc1ccsc1)C2 (stereo not given) the results were mHTT CaM bind 62* and Pf apPOL inh 7.
Screening O=C(COc1ccccc1)N1CCN(c2cccc(Cl)c2)CC1 returned mHTT CaM bind 9 and Pf apPOL inh -3.
For CC1CCCC(Nc2ccc(N3C(=O)C4C5C=CC(C5)C4C3=O)cc2[N+](=O)[O-])C1C (stereo not given) the results were mHTT CaM bind 55* and Pf apPOL inh -19.
`CC(C)c1ccc(-n2ccnc(NC(=O)c3ccccn3)c2=O)cc1` gave mHTT CaM bind 91* and Pf apPOL inh -22.
Screening Cc1ccnc(Nc2nc(C)c(C(=O)N3CCCC3)s2)c1 returned mHTT CaM bind 1 and Pf apPOL inh 24.
For CN(C)/C=C/c1c(C=O)c2cc([N+](=O)[O-])ccc2n1C the results were mHTT CaM bind 100* and Pf apPOL inh -7.
For O=C1NC(c2ccccc2[N+](=O)[O-])Nc2sc3c(c21)CCCC3 (stereo not given) the results were mHTT CaM bind 58* and Pf apPOL inh 0.
For CNC(=O)N1CCCC(c2cccc(C(=O)NCc3ccc(C(F)(F)F)cc3)c2)C1 (stereo not given) the results were mHTT CaM bind 64* and Pf apPOL inh -7.
Screening O=c1c2ncccc2n(Cc2c(F)cccc2Cl)c(=O)n1Cc1cccnc1 returned mHTT CaM bind -7 and Pf apPOL inh 4.
COc1ccccc1/C=C1\SC(=O)N(c2ccc(Cl)cc2)C1=O was read as mHTT CaM bind 2 and Pf apPOL inh -3.
